From PubChem BioAssay AID1159580 (chemical genetic matrix, 2015)
“And” between values parts separate entries of the source, which are not always exact repeats. Equal entries are not always repeated. The campaign covered roughly 5,500 compounds. About 2,000 (36%) were called active. Another 18% or so got no clear call; they are omitted. Cut-off read from the data, not from the text of the source: active = normalized growth mostly below about 0.91 (no sharp cut-off); inconclusive = no clear call, values can overlap the other calls; inactive = mostly above about 0.92. Some of the results follow.

Assay: chemical genetic growth profiling, strain panel (AID 1159580);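 note: tested at 20 µM; growth read once vehicle control cultures reached saturation at 30 °C; 1 = growth at the plate median or of vehicle wells; lower values mean less growth of the strain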
Details: S. cerevisiae deletion strains, growth OD

Measured: normalized growth

Nc1ccc(S(=O)(=O)NC(=O)c2ccccc2)cc1
inactive: locus YAL013W, strain DEP1, hits give low values 1.01 | locus YAL021C, strain ccr4, hits give low values 0.985 | locus YAL026C, strain drs2, hits give low values 1 | locus YAL030W, strain snc1, hits give low values 1.01 | locus YBL061C, strain skt5, hits give low values 0.99 | locus YBR009C, strain hhf1, hits give low values 0.959 | locus YBR021W, strain FUR4, hits give low values 1.04 | locus YBR023C, strain chs3, hits give low values 0.995 | locus YBR171W, strain sec66, hits give low values 0.992 | locus YBR229C, strain ROT2, hits give low values 1.01 | locus YBR231C, strain swc5, hits give low values 0.992 | locus YBR279W, strain paf1, hits give low values 0.985 | locus YCL011C, strain gbp2, hits give low values 1 | locus YCL016C, strain dcc1, hits give low values 1.01 | locus YCL029C, strain bik1, hits give low values 1.02 | locus YCL061C, strain MRC1, hits give low values 0.979 | locus YCL069W, strain vba3, hits give low values 0.968 | locus YCR088W, strain abp1, hits give low values 0.978 | locus YDL005C, strain med2, hits give low values 0.992 | locus YDL035C, strain GPR1, hits give low values 1.01 | locus YDL040C, strain nat1, hits give low values 0.998 | locus YDL074C, strain BRE1, hits give low values 1.01 | locus YDL101C, strain DUN1, hits give low values 1.01 | locus YDL134C, strain PPH21, hits give low values 1.02 | locus YDL185W, strain tfp1, hits give low values 0.999 | locus YDL192W, strain arf1, hits give low values 1.02 | locus YDR001C, strain nth1, hits give low values 0.975 | locus YDR069C, strain doa4, hits give low values 0.973 | locus YDR101C, strain arx1, hits give low values 1.02 | locus YDR137W, strain rgp1, hits give low values 0.959 | locus YDR159W, strain sac3, hits give low values 0.948 | locus YDR162C, strain NBP2, hits give low values 1 | locus YDR195W, strain ref2 0.957 | locus YDR297W, strain sur2, hits give low values 0.997 | locus YDR318W, strain mcm21, hits give low values 1.03 | locus YDR334W, strain swr1, hits give low values 0.934 | locus YDR335W, strain msn5, hits give low values 0.985 | locus YDR388W, hits give low values 1.02 | locus YDR392W, strain spt3, hits give low values 1.01 | locus YDR502C, strain sam2, hits give low values 1.03 | locus YEL003W, strain gim4, hits give low values 0.99 | locus YEL037C, strain rad23, hits give low values 0.988 | locus YEL061C, strain CIN8 (second series), hits give low values 0.993 | locus YEL061C, strain CIN8, hits give low values 1.01 | locus YER015W, strain faa2, hits give low values 0.998 | locus YER016W, strain bim1, hits give low values 0.974 | locus YER110C, hits give low values 1.03 | locus YER111C, strain swi4, hits give low values 1.01 | locus YER155C, strain BEM2 (second series), hits give low values 1.02 | locus YER155C, strain BEM2, hits give low values 1.01 | locus YER167W, strain BCK2, hits give low values 1 | locus YFR010W, strain ubp6, hits give low values 0.951 | locus YGL078C, strain dbp3, hits give low values 1.02 | locus YGL086W, strain mad1, hits give low values 1.01 | locus YGL167C, strain pmr1, hits give low values 0.964 | locus YGL173C, strain kem1, hits give low values 0.986 | locus YGL227W, strain vid30, hits give low values 0.967 | locus YGL240W, strain doc1, hits give low values 0.998 | locus YGL248W, strain PDE1, hits give low values 1 | locus YGL253W, strain hxk2, hits give low values 0.989 | locus YGR135W, strain pre9, hits give low values 1.02 | locus YGR252W, strain gcn5, hits give low values 0.997 | locus YHR013C, strain ard1, hits give low values 0.98 | locus YHR027C, strain rpn1, hits give low values 0.993 | locus YHR030C, strain SLT2, hits give low values 1.01 and 0.995 | locus YHR079C, strain IRE1 (second series), hits give low values 1.01 | locus YHR079C, strain IRE1, hits give low values 0.98 | locus YHR094C, strain hxt1, hits give low values 1.01 | locus YHR129C, strain ARP1, hits give low values 0.996 | locus YHR142W, strain chs7, hits give low values 0.997 | locus YHR200W, strain rpn10, hits give low values 1.02 | locus YIL066C, strain RNR3, hits give low values 1.01 | locus YIL073C, strain SPO22, hits give low values 1.06 | locus YIL125W, strain kgd1, hits give low values 1.01 | locus YIR030C, strain dcg1, hits give low values 1.02 | locus YJL092W, strain hpr5, hits give low values 0.993 | locus YJL095W, strain BCK1 (second series), hits give low values 0.996 | locus YJL095W, strain BCK1, hits give low values 0.994 and 0.999 | locus YJL115W, strain asf1, hits give low values 0.999 | locus YJL129C, strain trk1, hits give low values 0.983 | locus YJL134W, strain LCB3, hits give low values 1.01 | locus YJL154C, strain vps35, hits give low values 0.99 | locus YJL164C, strain tpk1, hits give low values 0.979 | locus YJL166W, strain qcr8, hits give low values 0.983 | locus YJL168C, strain set2, hits give low values 1.01 | locus YJL187C, strain SWE1 (second series), hits give low values 1.01 | locus YJL187C, strain SWE1, hits give low values 0.992 | locus YJR043C, strain POL32, hits give low values 1.01
